# Bioassay records (PubChem BioAssay)
# Most compounds without a hit are left out; they make up all but 6.7% or so of the library.
# MCF10A rereplic = induces DNA re-replication in MCF 10a normal breast cells | MCF 10A DNA re-replication, Hoechst nuclear intensity, 48 h | Potency, µM (top dose mostly 46.1 µM), for inactives: at the top dose activity, positive = re-replication, hits mostly activators | actives 2.9% (n = 350,000) | AID 624296; also: % of control where 0% means no effect; nearly all actives have a fitted effect of over 50% in size
# KB-V1 MDR tox = KB-V1 MDR subline cytotoxicity; actives 3.4% (n = 400,000); Potency, µM (highest dose often 46.1 µM), most hits filed as cytotoxic; AID 1347076; KB-V1 MDR cells viability, CellTiter-Glo, 72 h; also: % is scaled to controls: 0 for no effect and ±100 for the full control effect; nearly all actives have a fitted effect of over 60% in size
#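 KB-V1 cells (P-gp-expressing MDR subline of KB-3-1) in phenol-red-free DMEM with 10% FBS were exposed to library compounds over a concentration series for 72 h at 37 degrees C. Viability read by CellTiter-Glo luminescence; concentration-effect curves fitted after normalization.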
# KB-3-1 tox = kills parental KB-3-1 adenocarcinoma cells. Potency, µM (series often up to 46.1 µM), most hits filed as cytotoxic. actives 1.4% (n = 400,000). KB-3-1 viability, CellTiter-Glo ATP luminescence, 72 h; also: % is scaled to controls: 0 for no effect and ±100 for the full control effect; nearly all actives have a fitted effect of over 60% in size
#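 KB-3-1 parental drug-naive adenocarcinoma cells in DMEM/10% FBS, incubated 72 h at 37 C with pin-transferred compounds across a concentration series. Viability by CellTiter-Glo luminescence; concentration-response curves fitted after normalization.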
# PINK1 expr mod = modulators of PINK1 expression; AID 624263; actives 0.2% (n = 410,000); PINK1 immunofluorescence, high-content cytometry, 24 h; Potency, µM (series often up to 76.6 µM), for inactives: at the top dose activation (PINK1 increase), hits mostly activators; active = well fitted activation curve with a large enough effect; inconclusive = small, poorly fitted or top-dose-only effect; cell line not stated here; also: % of control where 0% means no effect; nearly all actives have a fitted effect of over 65% in size
#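 A stable cell line was treated with compounds at 5 concentrations for 24 hours, with CCCP as control. PINK1 levels and mitochondrial localization were measured by immunofluorescence with mitochondrial, cell and nuclear markers after fixation, read by laser-scanning cytometry.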
# SW480 rerep = inducers of DNA re-replication in SW480 colon cancer cells; SW480 DNA re-replication, Hoechst DNA content imaging, 48 h; Potency, µM (titrated, usually from 46.1 µM), for inactives: at the highest dose re-replication activation, hits mostly activators; actives 1.8% (n = 340,000); also: % of control where 0% means no effect; nearly all actives have a fitted effect of over 55% in size
#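 DNA re-replication was detected as more nuclei of elevated Hoechst intensity after 48 hr exposure to compound (23 nL pinned per well of 250 cells).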
# * hit, by the source's call; i = inactive; ? = inconclusive; . = not tested or not shown; [ ] = another dose, or the depositor's remark. Unless noted, calls follow the shape of the dose curve; as a rule, active = well fitted curve in the direction sought with a large enough effect; inconclusive = small, poorly fitted or top-dose-only effect, or another doubt; inactive = no such curve, though single readings can be large; an effect the other way counts as inactive or inconclusive. Potency is read from the fitted curve at half-maximal effect.
SMILES,MCF10A rereplic,KB-V1 MDR tox,KB-3-1 tox,PINK1 expr mod,SW480 rerep
COc1cc2nc(N(CCCN(C)C)C(=O)c3ccc(S(=O)(=O)N4CCc5ccccc54)cc3)sc2cc1OC,5%,i,i,-2%,?
COC(=O)c1[nH]c2ccc(C)cc2c1NC(=O)c1ccccc1[N+](=O)[O-],?,16µM*,i,23%,-5%
Cc1cccc(OCCN2C(=O)c3ccccc3C2=O)c1,3%,?,i,1%,-46%
O=c1c(-c2ccc([N+](=O)[O-])cc2)coc2c(O)c(O)ccc12,7%,?,i,-2%,13µM*
Cc1ccc(C2(CCNCc3ccc(N(C)C)cc3)CCOC(C(C)C)C2)cc1 (configuration not stated),?,?,?,-2%,?
COc1cccc(C2c3c(C)nn(-c4ccc([N+](=O)[O-])cc4)c3N=C3C(=O)Nc4ccccc4N32)c1 (configuration not stated),?,i,i,1%,-5%
O=C(Oc1cccc2cccnc12)c1ccco1,?,?,?,-1%,?
COc1ccc(NC(=O)O/N=C/c2ccc(Br)cc2)cc1,?,i,i,0%,?
CN(C)c1ccc(/C=C/c2sc3ccccc3[n+]2Cc2ccccc2)cc1,.,?,i,40µM*,.
CCOC(=O)c1c(-c2ccc(OC)cc2)csc1NC(=O)CSc1ccccc1,7.3µM*,i,?,-1%,8%
O=C/C(=C\Nc1ccccn1)c1nc2ccccc2o1,21µM*,i,i,3%[38.3 µM],?
O=c1oc2ccccc2cc1-c1nc2ccccc2o1,3%,i,i,0%[38.3 µM],3%
Cc1ccc(Nc2nc3ccccc3c3nncn23)cc1C,.,i,i,6%,.
COc1ccc(C2CC(c3ccccc3OC(C)=O)=NN2C(=O)/C=C/c2ccccc2)cc1 (configuration not stated),9%,i,i,3%,1%
COc1ccc(C2CC(c3ccccc3OC(C)=O)=NN2C(C)=O)cc1 (configuration not stated),9%,?,?,0%,16µM*
O=S(=O)(/N=S1\CC=CCN1S(=O)(=O)c1ccccc1)c1ccccc1 (configuration not stated),18µM*,i,i,0%,?
Cc1cc(Cl)n2nc(C)c(-c3ccc(Cl)cc3)c2n1,16µM*,i,i,-1%,?
C[C@@H]1C(c2ccc(F)cc2)=NN(c2ccccc2)[C@H]1C(=O)N1CCOC1=O,?,i,?,3%,3%
Cc1ccc(C)c(CN2C[C@H](Sc3nc4ccccc4[nH]3)C[C@H]2C(=O)N2CCCN(C)CC2)c1,.,.,.,-1%,.
O=C(NC(c1ccc(-c2ccccc2)cc1)c1cnccn1)C1CCN(CCN2C(=O)c3ccccc3C2=O)CC1 (configuration not stated),.,i,i,2%,.
Cc1cc(C)cc(NC(=O)c2cccc(N3CCCS3(=O)=O)c2)c1,.,i,i,1%,.
Cc1ccc(S(=O)(=O)N2C[C@H]3n4c(=O)ccc(=O)n4C[C@H](OC(=O)NCc4ccccc4F)[C@@]3(O)C2)cc1,.,i,?,-2%,.
COC(=O)c1sc2cccc(F)c2c1S(=O)(=O)Nc1cc(OC)cc(OC)c1,.,i,i,1%,.
O=C1Cc2c([nH]c3ccc(Br)cc23)-c2ccccc2N1,4.1µM*,?,?,-1%,26%
COc1ccccc1CNC(=O)CN(C)CC(=O)Nc1ccccc1Br,0%,i,i,4%,-12%
Cc1noc(C)c1S(=O)(=O)N(C)C[C@@H]1OCc2cnnn2CCCC(=O)N([C@@H](C)CO)C[C@H]1C,.,i,i,-1%,.
COc1ccc(CCNC(=O)Cn2c(C)c3cnn(-c4ccccc4)c(=O)c3c2C)cc1OC,.,i,i,0%,.
COc1ccc(N2CCN(C(=O)C3CCC(Cn4c(=S)[nH]c5ccccc5c4=O)CC3)CC2)cc1 (configuration not stated),18%,2.9µM*,18µM*,-3%[38.3 µM],?
Nc1nc(Nc2ccc(Cl)cc2)nc2ccccc12,27%,18µM*,i,0%,-7%
CC(=O)Nc1ccc(NC(=O)C2CCN(c3c(NC(C)=O)c(C)nn3-c3ccccc3)CC2)cc1,.,.,.,0%,.
